Several values for one entry are separate records, joined by “and”; a condition that tells them apart may be missing. Identical values can stand only once. The campaign covered roughly 5,500 compounds. About 2,000 (36%) were called active. Roughly 18% stayed inconclusive and do not appear here. Cut-off read from the data, not from the text of the source: active = normalized growth mostly below about 0.91 (no sharp cut-off); inconclusive = no clear call, values can overlap the other calls; inactive = mostly above about 0.92. Some of the results follow.
Experiment: chemical genetic growth profiling, strain panel (AID 1159580);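 note: tested at 20 µM; growth read once vehicle control cultures reached saturation at 30 °C; 1 = growth at the plate median or of vehicle wells; lower values mean less growth of the strain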
Settings: growth OD

Measured: normalized growth

CC/C(=C(\c1ccccc1)c1ccc(OCCN(C)C)cc1)c1ccccc1
active: S. cerevisiae deletion strains, locus YKL009W, strain mrt4, hits give low values 0.79 | S. cerevisiae deletion strains, locus YKL160W, strain elf1, hits give low values 0.13 | S. cerevisiae deletion strains, locus YKL190W, strain CNB1, hits give low values 0.045 | S. cerevisiae deletion strains, locus YKR001C, strain vps1, hits give low values 0.064 | S. cerevisiae deletion strains, locus YKR026C, strain gcn3, hits give low values 0.184 | S. cerevisiae deletion strains, locus YKR091W, strain srl3, hits give low values 0.0995 | S. cerevisiae deletion strains, locus YLL001W, strain dnm1, hits give low values 0.0862 | S. cerevisiae deletion strains, locus YLL026W, hits give low values 0.0741 | S. cerevisiae deletion strains, locus YLL041C, strain sdh2, hits give low values 0.115 | S. cerevisiae deletion strains, locus YLR027C, strain aat2, hits give low values 0.0818 | S. cerevisiae deletion strains, locus YLR039C, strain RIC1, hits give low values 0.0749 | S. cerevisiae deletion strains, locus YLR058C, strain SHM2, hits give low values 0.0464 | S. cerevisiae deletion strains, locus YLR102C, strain apc9, hits give low values 0.0601 | S. cerevisiae deletion strains, locus YLR113W, strain HOG1, hits give low values 0.822 | S. cerevisiae deletion strains, locus YLR221C, strain rsa3, hits give low values 0.121 | S. cerevisiae deletion strains, locus YLR258W, strain gsy2, hits give low values 0.0791 | S. cerevisiae deletion strains, locus YLR262C, strain YPT6 (second series), hits give low values 0.182 | S. cerevisiae deletion strains, locus YLR262C, strain YPT6, hits give low values 0.0867 | S. cerevisiae deletion strains, locus YLR268W, strain sec22, hits give low values 0.0695 | S. cerevisiae deletion strains, locus YLR320W, strain mms22, hits give low values 0.171 | S. cerevisiae deletion strains, locus YLR330W, strain CHS5, hits give low values 0.0509 | S. cerevisiae deletion strains, locus YLR342W, strain FKS1 (second series), hits give low values 0.0626 | S. cerevisiae deletion strains, locus YLR342W, strain FKS1, hits give low values 0.0912 | S. cerevisiae deletion strains, locus YLR357W, strain rsc2, hits give low values 0.181 | S. cerevisiae deletion strains, locus YLR370C, strain arc18, hits give low values 0.0663 | S. cerevisiae deletion strains, locus YLR371W, strain rom2, hits give low values 0.0629 | S. cerevisiae deletion strains, locus YLR384C, strain iki3, hits give low values 0.223 | S. cerevisiae deletion strains, locus YLR418C, strain cdc73, hits give low values 0.105 | S. cerevisiae deletion strains, locus YML016C, strain PPZ1, hits give low values 0.0451 | S. cerevisiae deletion strains, locus YML032C, strain rad52, hits give low values 0.0687 | S. cerevisiae deletion strains, locus YML120C, strain ndi1, hits give low values 0.114 | S. cerevisiae deletion strains, locus YML124C, strain tub3, hits give low values 0.0591 | S. cerevisiae deletion strains, locus YMR058W, strain fet3, hits give low values 0.0718 | S. cerevisiae deletion strains, locus YMR078C, strain ctf18, hits give low values 0.0689 | S. cerevisiae deletion strains, locus YMR125W, strain sto1, hits give low values 0.131 | S. cerevisiae deletion strains, locus YMR129W, hits give low values 0.0877 | S. cerevisiae deletion strains, locus YMR205C, strain PFK2, hits give low values 0.172 | S. cerevisiae deletion strains, locus YMR223W, strain ubp8, hits give low values 0.0676 | S. cerevisiae deletion strains, locus YMR231W, strain pep5, hits give low values 0.0689 | S. cerevisiae deletion strains, locus YMR263W, strain SAP30, hits give low values 0.0557 | S. cerevisiae deletion strains, locus YMR307W, strain GAS1, hits give low values 0.103 and 0.123 | S. cerevisiae deletion strains, locus YNL067W, strain RPL9B, hits give low values 0.0484 | S. cerevisiae deletion strains, locus YNL071W, strain lat1, hits give low values 0.165 | S. cerevisiae deletion strains, locus YNL128W, strain TEP1, hits give low values 0.0645 | S. cerevisiae deletion strains, locus YNL153C, strain GIM3, hits give low values 0.0543 | S. cerevisiae deletion strains, locus YNL197C, strain WHI3, hits give low values 0.704 | S. cerevisiae deletion strains, locus YNL209W, strain ssb2, hits give low values 0.1 | S. cerevisiae deletion strains, locus YNL224C, strain SQS1, hits give low values 0.206 | S. cerevisiae deletion strains, locus YNL233W, strain BNI4, hits give low values 0.0506 | S. cerevisiae deletion strains, locus YNL248C, strain rpa49, hits give low values 0.555 | S. cerevisiae deletion strains, locus YNL298W, strain CLA4, hits give low values 0.744 | S. cerevisiae deletion strains, locus YNL307C, strain MCK1, hits give low values 0.0675 | S. cerevisiae deletion strains, locus YNL322C, strain KRE1, hits give low values 0.0467 and 0.567 | S. cerevisiae deletion strains, locus YNR049C, strain mso1, hits give low values 0.0842 | S. cerevisiae deletion strains, locus YNR052C, strain pop2, hits give low values 0.0611 | S. cerevisiae deletion strains, locus YOL006C, strain TOP1, hits give low values 0.0917 | S. cerevisiae deletion strains, locus YOL012C, strain htz1 0.187 | S. cerevisiae deletion strains, locus YOL147C, strain pex11, hits give low values 0.0578 | S. cerevisiae deletion strains, locus YOR001W, strain rrp6, hits give low values 0.431 | S. cerevisiae deletion strains, locus YOR061W, strain CKA2, hits give low values 0.0446 | S. cerevisiae deletion strains, locus YOR069W, strain VPS5, hits give low values 0.0459 | S. cerevisiae deletion strains, locus YOR070C, strain gyp1, hits give low values 0.0646 | S. cerevisiae deletion strains, locus YOR080W, strain dia2, hits give low values 0.408 | S. cerevisiae deletion strains, locus YOR083W, strain WHI5 (second series), hits give low values 0.185 | S. cerevisiae deletion strains, locus YOR083W, strain WHI5, hits give low values 0.0831 | S. cerevisiae deletion strains, locus YOR106W, strain vam3, hits give low values 0.0773 | S. cerevisiae deletion strains, locus YOR136W, strain idh2, hits give low values 0.0725 | S. cerevisiae deletion strains, locus YOR144C, strain elg1, hits give low values 0.0595 | S. cerevisiae deletion strains, locus YOR184W, strain ser1, hits give low values 0.0775 | S. cerevisiae deletion strains, locus YOR265W, strain rbl2, hits give low values 0.0798 | S. cerevisiae deletion strains, locus YOR270C, strain vph1, hits give low values 0.136 | S. cerevisiae deletion strains, locus YOR290C, strain snf2, hits give low values 0.125 | S. cerevisiae deletion strains, locus YOR316C, strain cot1, hits give low values 0.0588 | S. cerevisiae deletion strains, locus YPL051W, strain arl3, hits give low values 0.136 | S. cerevisiae deletion strains, locus YPL055C, strain LGE1, hits give low values 0.0697 | S. cerevisiae deletion strains, locus YPL078C, strain atp4, hits give low values 0.288 | S. cerevisiae deletion strains, locus YPL106C, strain sse1, hits give low values 0.114 | S. cerevisiae deletion strains, locus YPL240C, strain hsp82, hits give low values 0.106 | S. cerevisiae deletion strains, locus YPL241C, strain CIN2, hits give low values 0.0469 | S. cerevisiae deletion strains, locus YPL256C, strain CLN2, hits give low values 0.815 | S. cerevisiae deletion strains, locus YPR119W, strain clb2, hits give low values 0.0696 | S. cerevisiae deletion strains, locus YPR163C, strain tif3, hits give low values 0.0696 | S. cerevisiae deletion strains, locus YPR167C, strain met16, hits give low values 0.0609 | S. cerevisiae deletion strains, strain wtn01, hits give low values 0.0608 | S. cerevisiae strains, strain wild type, hits give low values 0.0464
inactive: S. cerevisiae deletion strains, locus YKL068W, hits give low values 1 | S. cerevisiae deletion strains, locus YKL085W, strain MDH1 (second series), hits give low values 0.952 | S. cerevisiae deletion strains, locus YKL085W, strain MDH1, hits give low values 0.952 | S. cerevisiae deletion strains, locus YNL175C, strain NOP13, hits give low values 0.968 | S. cerevisiae deletion strains, locus YNL183C, strain NPR1, hits give low values 0.901 | S. cerevisiae deletion strains, locus YNL250W, strain rad50, hits give low values 0.999 | S. cerevisiae deletion strains, locus YNL271C, strain bni1, hits give low values 0.953 | S. cerevisiae deletion strains, locus YNL322C, strain KRE1 (second series), hits give low values 1.07 | S. cerevisiae deletion strains, locus YOR231W, strain MKK1, hits give low values 0.894 | S. cerevisiae deletion strains, locus YPR141C, strain kar3, hits give low values 1.04

From PubChem BioAssay AID1159580 (chemical genetic matrix, 2015)
